Inconclusive results are not listed. The source made the active and inactive calls. The call rests on the fitted dose curve.
What was measured:
[1] = biological target: Acetylcholinesterase (Homo sapiens) (UniProt P22303); assay: Acetylcholinesterase (AChE) small molecule antagonists: colormetric cell-based qHTS assay (AID 1347395); further: nearly all actives have a fitted effect of over 30% in size
Procedure, shortened: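 AChE inhibition read colorimetrically via DTNB–thiocholine in SH-SY5Y cells. Compound 30 min, substrate 90 min, both 37 C.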

[2] = biological target: Acetylcholinesterase (Homo sapiens) (UniProt P22303); assay: Acetylcholinesterase (AChE) small molecule antagonists: enzyme-based qHTS assay (AID 1347397); settings: Potency: AChE enzyme activity inhibition; outcome: AChE enzyme activity inhibition; further: nearly all actives have a fitted effect of over 55% in size
Procedure, shortened: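 First, recombinant human AChE (50 mU/mL as dispensed) received test compound or DMSO. Second, plates stood 30 min at room temperature. Third, DTNB and acetylthiocholine were added, followed by 10 min at room temperature and colorimetric detection.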

[3] = biological target: Acetylcholinesterase (Homo sapiens) (UniProt P22303); assay: Acetylcholinesterase (AChE) small molecule antagonists: fluorescence cell-based qHTS assay (AID 1347398); settings: Potency: AChE activity; outcome: AChE activity; further: nearly all actives have a fitted effect of over 50% in size
Procedure, shortened: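 Homogeneous quantitative HTS format. SH-SY5Y cells seeded at 2,000 per well settle overnight at 37 C. Compound pretreatment runs 30 min (37 C, 5% CO2); substrate/probe mix then reacts 40 min at RT before reading 490/520 nm.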

[4] = biological target: Acetylcholinesterase (Homo sapiens) (UniProt P22303); assay: Acetylcholinesterase (AChE) small molecule antagonists: enzyme-based qHTS assay with human liver microsomes (AID 1347399); settings: Potency: qHTS inhibition; outcome: qHTS inhibition; further: nearly all actives have a fitted effect of over 60% in size
Procedure, shortened: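 Recombinant human AChE (50 mU/mL in the enzyme mix) and human liver microsomes (0.25 mg/mL final) were preincubated with compound and NADPH (0.25 mg/mL final) for 30 min at 37 C. Acetylthiocholine/DTNB was then added; thiocholine was read colorimetrically after 10 min at room temperature.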

Measured: Potency

Sequence of Acetylcholinesterase (Homo sapiens) (P22303 whole entry, looked up): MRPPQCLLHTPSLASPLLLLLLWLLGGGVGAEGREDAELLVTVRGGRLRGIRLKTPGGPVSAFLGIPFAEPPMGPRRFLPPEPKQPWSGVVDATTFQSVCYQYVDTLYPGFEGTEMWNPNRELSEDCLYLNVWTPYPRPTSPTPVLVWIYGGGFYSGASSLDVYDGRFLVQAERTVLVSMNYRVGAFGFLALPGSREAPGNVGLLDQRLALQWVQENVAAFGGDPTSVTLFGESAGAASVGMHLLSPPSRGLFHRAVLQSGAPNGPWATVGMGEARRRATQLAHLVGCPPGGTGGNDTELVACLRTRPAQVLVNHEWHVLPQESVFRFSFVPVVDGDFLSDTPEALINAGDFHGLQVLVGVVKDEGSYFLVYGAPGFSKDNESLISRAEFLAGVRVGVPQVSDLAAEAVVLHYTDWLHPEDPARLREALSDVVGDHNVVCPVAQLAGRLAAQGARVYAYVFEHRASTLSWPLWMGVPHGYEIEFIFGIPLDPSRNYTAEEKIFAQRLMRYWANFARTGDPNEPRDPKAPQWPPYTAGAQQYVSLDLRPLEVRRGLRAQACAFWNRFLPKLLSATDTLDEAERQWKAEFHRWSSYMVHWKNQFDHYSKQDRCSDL

CC[N+](CC)(CC)CCOC(=O)C(C1CCCC1)C1CCCC1
inactive: [1] | [2] | [3] | [4]

Cc1ccc(C(C)c2ccc(C)c(C)c2)cc1C
inactive: [1] | [2] | [3] | [4]

OCCCO
inactive: [1] | [2] | [3] | [4]

CC(C)(C)c1ccc(OC(=O)c2ccccc2O)cc1
inactive: [1] | [2] | [3] | [4]

CN1CCN(C2=Nc3ccccc3Sc3ccc(Cl)cc32)CC1
inactive: [1] | [2] | [3] | [4]

CCCc1ccc(O)c(OC)c1
inactive: [1] | [2] | [3] | [4]

CC1=C2[C@H](/C=C(\C)C(=O)O)CC[C@@H](C)[C@H]2CC1
inactive: [1] | [2] | [3] | [4]

N#CC1(c2ccc(F)cc2)CCC(=O)CC1
inactive: [1] | [2] | [3] | [4]

C=COCCCC
inactive: [1] | [2] | [3] | [4]

NC(=O)c1cc[n+](CC2=C(C(=O)[O-])N3C(=O)[C@@H](NC(=O)Cc4cccs4)[C@H]3SC2)cc1
inactive: [1] | [2] | [3] | [4]

OCCC(O)CO (stereo not given)
inactive: [1] | [2] | [3] | [4]

CC1(C)C(=O)N(CO)C(=O)N1CO
inactive: [1] | [2] | [3] | [4]

N#Cc1ccc(C/C(=N/NC(=O)Nc2ccc(OC(F)(F)F)cc2)c2cccc(C(F)(F)F)c2)cc1
inactive: [1] | [2] | [3] | [4]

CNCCS(=O)(=O)O
inactive: [1] | [2] | [3] | [4]

COc1c2occc2c(OC)c2c(=O)cc(C)oc12
inactive: [1] | [2] | [3] | [4]
